Results taken from PubChem BioAssay.
Active and inactive are the calls of the source. Unless noted, how the calls were made is not given here.

Legend:
[1] = system: Wnt5a (protein binding on small-molecule microarray); experiment: small molecules binding Wnt5a protein – biophysical, small-molecule microarray, 635/667 nm fluorescence, primary screen (AID 1142); details: 635 nm fluorescence, higher = more signal;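 further: fluorescence read at 667 nm with signal to noise per printed feature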
[2] = ATP-based viability of Huh7 replicon cells – cell-based, CellTiter-Glo luminescence, basal, 48 h, cytotoxicity control for HCV replication inhibitor project, primary screen (AID 1143); details: higher = more signal, called active from +8 up or from −8 down;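 further: Huh7 hepatoma cells carrying a hepatitis C replication reporter with no stimulus; test concentration not given here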
[3] = Pseudomonas biofilm growth suppression – PAO1 strain, BacTiter-Glo luminescence, LB-PBS, primary screen (AID 1144); details: P. aeruginosa PAO1 biofilm, 12 h, higher = more signal
[4] = basal CRE-LacZ reporter activity in PC12 – cell-based, unstimulated, primary screen (AID 1145); details: no forskolin, luminescence, 4.5 h, higher = more signal, called active from +8 up or from −8 down
[5] = forskolin-driven CRE-LacZ activity in PC12 – cell-based, CRE-LacZ reporter, forskolin-stimulated, primary screen (AID 1146); details: luminescence, 4.5 h, higher = more signal, called active from +8 up or from −8 down;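 further: PC12 cells with 6xCRE LacZ reporter stimulated by forskolin 10 µM; beta-galactosidase reporter signal reflecting CREB driven transcription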
[6] = target: Streptavidin (Streptomyces avidinii) (UniProt P22629); experiment: compounds binding control protein streptavidin – biophysical, small-molecule microarray, 635/667 nm fluorescence, artefact control for SMM compound annotation, primary screen (AID 1147); details: higher = more signal;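 further: signal reflects streptavidin binding to arrayed compounds as a control protein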
Sequence of Streptavidin (Streptomyces avidinii) (P22629 whole entry, looked up): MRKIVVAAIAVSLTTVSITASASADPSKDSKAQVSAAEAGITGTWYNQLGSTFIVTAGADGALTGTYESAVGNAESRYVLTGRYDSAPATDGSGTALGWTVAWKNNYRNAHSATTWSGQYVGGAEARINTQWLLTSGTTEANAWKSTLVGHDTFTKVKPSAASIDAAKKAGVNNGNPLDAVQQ

[7] = probe aInhba binding on compound microarray – biochemical, small-molecule microarray, 635/667 nm fluorescence, primary screen (AID 1148); details: higher = more signal;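 further: score merges 667nm spot fluorescence with signal-to-noise for antibody binding to printed compounds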
[8] = target: Torsin-1A (Homo sapiens) (UniProt O14656); experiment: TOR1A wild-type binding on microarray – cell lysate, small-molecule microarray, lysate, 635/667 nm, primary screen (AID 1149); details: COS7 hTOR1A-WT lysate, 635 nm fluorescence, higher = more signal
Sequence of Torsin-1A (Homo sapiens) (O14656 whole entry, looked up): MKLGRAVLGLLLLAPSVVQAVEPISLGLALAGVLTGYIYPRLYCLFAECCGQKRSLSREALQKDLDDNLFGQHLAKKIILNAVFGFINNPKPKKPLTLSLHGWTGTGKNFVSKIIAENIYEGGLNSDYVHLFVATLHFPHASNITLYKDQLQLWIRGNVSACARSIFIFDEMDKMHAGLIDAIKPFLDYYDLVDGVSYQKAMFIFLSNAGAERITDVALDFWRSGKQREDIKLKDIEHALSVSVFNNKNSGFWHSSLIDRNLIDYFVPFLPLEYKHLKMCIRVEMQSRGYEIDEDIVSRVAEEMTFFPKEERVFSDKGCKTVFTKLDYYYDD

[9] = target: Torsin-1A (Homo sapiens) (UniProt O14656); experiment: torsin A mutant lysate binding on microarrays – cell lysate, small-molecule microarray, COS7 lysate, 635/667 nm fluorescence, primary screen (AID 1150); details: COS7 hTOR1A mutant lysate, 635 nm fluorescence, higher = more signal;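 further: score pools 667 nm emission and signal to noise measuring lysate protein binding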
[10] = system: Sonic hedgehog protein (Shh); experiment: Sonic hedgehog microarray binding compounds – biochemical, small-molecule microarray, 635/667 nm fluorescence, primary screen (AID 1151); details: 635 nm fluorescence, higher = more signal;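 further: Shh protein binding to compounds spotted on small-molecule microarray slides; score combines spot fluorescence intensity with signal-to-noise across triplicate slides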
[11] = optical density shifts of acrAB sulA E. coli – strain DRC41, OD650, 48 h, E. coli filamentation inducer project, primary screen (AID 1152); details: higher = more signal, called active from +8 up or from −8 down;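 further: E. coli MC1000 strain DRC41 lacking acrAB efflux pump and sulA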
[12] = probe aLefty1 binding on compound microarray – biochemical, small-molecule microarray, 635/667 nm fluorescence, primary screen (AID 1153); details: higher = more signal;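 further: score merges spot fluorescence with signal-to-noise ratio from the scanned slide images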
[13] = plasmodial surface anion channel blockers, osmotic lysis – cell-based, P. falciparum Indochina, OD700, 1 h, primary screen (AID 1154); details: P. falciparum Indochina infected RBC osmotic lysis, higher = more signal, called active from +8 up or from −8 down
[14] = plasmodial surface anion channel blockers, osmotic lysis – cell-based, P. falciparum Indochina, OD700, 2 h, primary screen (AID 1155);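 further: lysis reports solute entry through the parasite surface anion channel PSAC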; details: P. falciparum Indochina infected erythrocytes, higher = more signal, called active from +8 up or from −8 down
[15] = changes in parasitized red cell lysis, either direction – P. falciparum Indochina, OD700, 3 h, PSAC antagonist project, primary screen (AID 1156); details: P. falciparum-infected erythrocytes, osmotic lysis, higher = more signal, called active from +8 up or from −8 down
[16] = plasmodial surface anion channel blockers, osmotic lysis – cell-based, P. falciparum Indochina, OD700, 18 h, primary screen (AID 1157); details: P. falciparum Indochina infected erythrocytes, osmotic lysis OD700, 18 h; higher = more signal, called active from +8 up or from −8 down
[17] = S6 kinase pathway phospho-S6 level changes – cell-based, A549, cytoblot, luminescence, serum-stimulated, primary screen (AID 1158); details: 5 h, higher = more signal;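 further: serum-stimulated A549 lung adenocarcinoma cells; signal is phosphorylated S6 detected by cytoblot immunostaining with HRP secondary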
[18] = target: NADPH oxidase 2 (Homo sapiens) (UniProt P04839); experiment: compounds shifting NOX2 Amplex Red fluorescence – cell-based, HEK293-NOX2, PMA-stimulated, NOX inhibitor project, primary screen (AID 1159); details: 45 min, higher = more signal, called active from +8 up or from −8 down; further: test concentration not given here
Sequence of NADPH oxidase 2 (Homo sapiens) (P04839 whole entry, looked up): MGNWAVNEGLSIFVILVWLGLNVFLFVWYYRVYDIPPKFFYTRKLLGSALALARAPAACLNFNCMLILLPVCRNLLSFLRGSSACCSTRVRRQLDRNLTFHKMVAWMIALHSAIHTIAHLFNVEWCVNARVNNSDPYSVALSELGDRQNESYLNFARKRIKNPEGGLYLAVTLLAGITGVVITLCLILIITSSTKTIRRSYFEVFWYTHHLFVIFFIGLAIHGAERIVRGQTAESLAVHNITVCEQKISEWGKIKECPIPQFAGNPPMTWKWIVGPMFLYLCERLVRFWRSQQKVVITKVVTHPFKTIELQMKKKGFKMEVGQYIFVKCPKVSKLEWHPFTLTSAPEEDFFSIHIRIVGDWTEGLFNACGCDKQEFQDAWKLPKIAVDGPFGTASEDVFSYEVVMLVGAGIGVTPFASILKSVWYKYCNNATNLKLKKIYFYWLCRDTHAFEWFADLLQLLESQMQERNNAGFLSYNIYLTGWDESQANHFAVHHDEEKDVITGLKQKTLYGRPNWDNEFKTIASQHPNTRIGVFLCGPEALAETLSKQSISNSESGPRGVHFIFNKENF

[19] = target: NADPH oxidase 4 (Homo sapiens) (UniProt Q9NPH5); experiment: compounds shifting NOX4 Amplex Red fluorescence – cell-based, HEK293-NOX4, tetracycline-induced, NOX inhibitor project, primary screen (AID 1160); details: HEK293-NOX4, Amplex Red H2O2 fluorescence, 45 min; higher = more signal, called active from +8 up or from −8 down
Sequence of NADPH oxidase 4 (Homo sapiens) (Q9NPH5 whole entry, looked up): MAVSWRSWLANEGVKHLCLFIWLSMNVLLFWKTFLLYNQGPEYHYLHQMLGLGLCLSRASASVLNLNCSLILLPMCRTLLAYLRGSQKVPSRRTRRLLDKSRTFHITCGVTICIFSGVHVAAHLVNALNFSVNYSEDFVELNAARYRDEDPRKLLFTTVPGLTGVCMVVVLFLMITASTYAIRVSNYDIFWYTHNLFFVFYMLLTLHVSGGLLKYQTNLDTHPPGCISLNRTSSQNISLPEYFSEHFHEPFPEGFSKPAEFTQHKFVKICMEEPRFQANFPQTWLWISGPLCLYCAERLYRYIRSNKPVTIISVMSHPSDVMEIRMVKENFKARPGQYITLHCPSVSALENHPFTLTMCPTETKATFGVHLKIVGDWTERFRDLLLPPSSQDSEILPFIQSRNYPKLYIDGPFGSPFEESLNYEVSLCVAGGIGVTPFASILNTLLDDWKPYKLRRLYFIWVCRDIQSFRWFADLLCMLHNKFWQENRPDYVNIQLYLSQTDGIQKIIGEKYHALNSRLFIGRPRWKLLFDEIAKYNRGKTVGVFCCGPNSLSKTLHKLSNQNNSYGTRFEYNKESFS

[20] = target: NADPH oxidase 5 (Homo sapiens) (UniProt Q96PH1); experiment: compounds shifting NOX5 Amplex Red fluorescence – cell-based, HEK293-NOX5, NOX inhibitor project, primary screen (AID 1161); details: HEK293-NOX5, ionomycin, 45 min, higher = more signal
Sequence of NADPH oxidase 5 (Homo sapiens) (Q96PH1 whole entry, looked up): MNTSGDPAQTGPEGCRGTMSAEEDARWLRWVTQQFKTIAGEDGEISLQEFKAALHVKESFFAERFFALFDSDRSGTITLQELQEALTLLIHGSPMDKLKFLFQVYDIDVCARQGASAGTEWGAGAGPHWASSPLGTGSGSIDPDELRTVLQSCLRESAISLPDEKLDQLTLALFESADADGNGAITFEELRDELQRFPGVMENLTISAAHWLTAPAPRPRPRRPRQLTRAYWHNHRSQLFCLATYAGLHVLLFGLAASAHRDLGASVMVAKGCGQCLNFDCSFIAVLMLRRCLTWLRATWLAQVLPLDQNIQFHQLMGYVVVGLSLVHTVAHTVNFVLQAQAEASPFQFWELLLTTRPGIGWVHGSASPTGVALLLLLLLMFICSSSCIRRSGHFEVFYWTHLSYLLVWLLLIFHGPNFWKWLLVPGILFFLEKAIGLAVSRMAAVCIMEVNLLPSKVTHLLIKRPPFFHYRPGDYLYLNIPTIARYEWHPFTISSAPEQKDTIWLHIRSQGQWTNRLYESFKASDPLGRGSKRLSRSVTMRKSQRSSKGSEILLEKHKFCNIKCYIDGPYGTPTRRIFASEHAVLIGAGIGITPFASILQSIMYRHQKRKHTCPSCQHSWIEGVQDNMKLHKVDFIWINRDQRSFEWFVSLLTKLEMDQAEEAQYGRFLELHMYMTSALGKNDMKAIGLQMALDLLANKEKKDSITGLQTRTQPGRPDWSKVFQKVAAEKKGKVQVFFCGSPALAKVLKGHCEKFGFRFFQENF

| Compound | composite z-score [1] | z-score [2] | z-score [3] | z-score [4] | z-score [5] | composite z-score [6] | composite z-score [7] | composite z-score [8] | composite z-score [9] | composite z-score [10] | z-score [11] | composite z-score [12] | z-score [13] | z-score [14] | z-score [15] | z-score [16] | z-score [17] | z-score [18] | z-score [19] | z-score [20] |
| --- | --- | --- | --- | --- | --- | --- | --- | --- | --- | --- | --- | --- | --- | --- | --- | --- | --- | --- | --- | --- |
| O=C1O[C@@H](c2ccccc2)[C@@H](c2ccccc2)N2[C@@H](c3ccccc3OCCO)[C@]3(C(=O)Nc4ccccc43)[C@@H](C(=O)NC[C@H](O)c3ccccc3)[C@H]12 | -0.123 | -6.2 (inactive) | -0.668 (inactive) | 0.209 (inactive) | 4.03 (inactive) | -0.625 | -0.149 | 0.604 | 0.297 | 0.0935 | -0.275 (inactive) | 0.0112 | 5.03 (inactive) | 2.2 (inactive) | -0.526 (inactive) | 1.87 (inactive) | -0.589 | 1.43 (inactive) | 0.303 (inactive) | 1.56 |
| COc1ccc([Si](C)(C)[C@@H]2[C@@H](CC(=O)N3CCC[C@H]3CO)O[C@]3(C(=O)N(Cc4ccc(N5C(=O)c6cccc7cccc5c67)cc4)c4ccccc43)[C@H]2C)cc1 | 0.761 | -4.78 (inactive) | -0.489 (inactive) | 0.995 (inactive) | -0.0202 (inactive) | 0.0541 | 0.0184 | 0.344 | 0.72 | 2.06 | 1.13 (inactive) | -0.0984 | 5.77 (inactive) | 1.71 (inactive) | 1.06 (inactive) | 0.918 (inactive) | 0.486 | 3.1 (inactive) | 1.37 (inactive) | 4.38 |
| C=CCN1C(=O)[C@@]2(CCC(=O)OC(C)(C)C)N=C(c3ccc(OCCCO)cc3)O[C@H]2c2ccccc21 | 0.228 | -4.68 (inactive) | 0.324 (inactive) | 0.573 (inactive) | -2.25 (inactive) | 0.57 | 0.0588 | -0.0862 | 0.0147 | 0.832 | 0.46 (inactive) | 0.466 | 36.7 (active) | 36.3 (active) | 3.79 (inactive) | 13.2 (active) | 0.0444 | -2.82 (inactive) | 0.413 (inactive) | -0.917 |
| CC(C)(C)OC(=O)CC[C@]1(C(=O)N2CCOCC2)N=C(c2ccc(OCCCO)cc2)O[C@H]1c1ccccc1 | 0.959 | -1.37 (inactive) | 0.838 (inactive) | -0.114 (inactive) | 1.06 (inactive) | 2.02 | -0.152 | -0.0284 | 0.618 | -0.733 | 1.12 (inactive) | 0.0468 | 22.9 (active) | 5.18 (inactive) | 1.05 (inactive) | 0.815 (inactive) | -0.208 | -0.291 (inactive) | -0.457 (inactive) | -0.474 |
| O=C1O[C@H](c2ccccc2)[C@H](c2ccccc2)N2[C@H]1[C@@H](C(=O)O)[C@]1(C(=O)Nc3ccccc31)[C@H]2c1ccc(O)cc1 | 0.251 | 0.0915 (inactive) | -0.0265 (inactive) | -0.0566 (inactive) | -0.763 (inactive) | -0.516 | -0.0418 | 0.109 | 1.45 | -0.429 | -0.611 (inactive) | -0.0501 | 1.26 (inactive) | 0.789 (inactive) | -0.236 (inactive) | 0.678 (inactive) | 0.374 | -0.295 (inactive) | -0.697 (inactive) | 1.31 |
| CC=CC(O)C1C=CC2C(=O)N(C)C(=O)C2N1N1CCCCC1 (stereo not given) | 0.251 | 0.173 (inactive) | -0.0466 (inactive) | 1.79 (inactive) | 0.319 (inactive) | 0.988 | -0.15 | 0.74 | 0.71 | 0.441 | -1.81 (inactive) | -0.0359 | 0.974 (inactive) | 1.18 (inactive) | -0.343 (inactive) | 0.801 (inactive) | -1.01 | -0.605 (inactive) | -0.473 (inactive) | -1.96 |
| COc1cc2c(cc1O)C(C)N(Cc1cc3c(cc1Br)OCO3)CC2 (stereo not given) | -0.131 | -3.33 (inactive) | 0.3 (inactive) | 1.27 (inactive) | 0.861 (inactive) | -0.679 | -0.157 | -1.12 | -0.829 | -0.836 | 1.2 (inactive) | -0.0196 | 2.87 (inactive) | 0.551 (inactive) | 0.117 (inactive) | 0.401 (inactive) | 0.36 | -3.74 (inactive) | -2.96 (inactive) | -2.91 |
| O=C1OCC=C[C@H]2OC34C=CCN(c5ccc(Cl)cc5)C(=O)[C@H]3N(CCCCCO)C(=O)[C@@H]4[C@@H]12 (stereo not given in full) | -0.391 | -0.116 (inactive) | 1.73 (inactive) | 0.183 (inactive) | 0.168 (inactive) | -1.18 | -0.128 | 0.172 | 2.22 | -0.695 | 0.553 (inactive) | 0.0927 | 2.47 (inactive) | 0.622 (inactive) | 0.871 (inactive) | 0.502 (inactive) | -0.646 | 1.95 (inactive) | 0.525 (inactive) | 2.87 |
| CCOC(=O)C1=CC[C@@H](c2ccccc2C(F)(F)F)N(S(=O)(=O)c2ccc(C)cc2)C1 | 0.658 | -5.24 (inactive) | -0.0874 (inactive) | 0.238 (inactive) | -0.596 (inactive) | 0.867 | 0.693 | -0.117 | 2.07 | 0.0555 | -0.007 (inactive) | 0.743 | 0.565 (inactive) | -0.555 (inactive) | -0.892 (inactive) | -1.92 (inactive) | 0.39 | 0.17 (inactive) | -0.742 (inactive) | -0.836 |
| COc1ccc([Si](C)(C)[C@@H]2[C@@H](CCO)O[C@]3(C(=O)N(Cc4cccc(N5C(=O)c6ccccc6Oc6ccccc65)c4)c4ccccc43)[C@H]2C)cc1 | -0.193 | -5.77 (inactive) | -1.34 (inactive) | 6.17 (inactive) | 0.291 (inactive) | -0.313 | -0.251 | -0.133 | -0.548 | -0.264 | 0.705 (inactive) | 0.0355 | 2.72 (inactive) | 3.13 (inactive) | 0.207 (inactive) | 1.77 (inactive) | 0.243 | 0.423 (inactive) | 0.543 (inactive) | 1.98 |
